Compound activity from PubChem.
Hits are enriched below; roughly 1.1% of the tested compounds scored in any of these assays.
HTR5A ag: activates human HTR5A in OPRM1-OPRD1 agonist counter-screen; HTR5A agonist assay, luminescence, cell-based; activation, % at 9.3 µM; P47898; AID 504692; 0.61% of 340,000 active; in the data active means activation mostly above about 9.5%, no sharp cut-off; inactive means mostly below about 7.6%;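 further: 0% = cells with vehicle only and 100% = reference agonist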
MOR-DOR ag-1: agonists of human mu-delta opioid receptor heterodimerization. P35372+P41143. cells, OPRM1-OPRD1 heterodimerization, luminescence. activation, % at 9.3 µM. 0.3% of 340,000 active;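 further: 0% = vehicle-treated cells and 100% = reference agonist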
Target sequence (P35372 whole entry, looked up): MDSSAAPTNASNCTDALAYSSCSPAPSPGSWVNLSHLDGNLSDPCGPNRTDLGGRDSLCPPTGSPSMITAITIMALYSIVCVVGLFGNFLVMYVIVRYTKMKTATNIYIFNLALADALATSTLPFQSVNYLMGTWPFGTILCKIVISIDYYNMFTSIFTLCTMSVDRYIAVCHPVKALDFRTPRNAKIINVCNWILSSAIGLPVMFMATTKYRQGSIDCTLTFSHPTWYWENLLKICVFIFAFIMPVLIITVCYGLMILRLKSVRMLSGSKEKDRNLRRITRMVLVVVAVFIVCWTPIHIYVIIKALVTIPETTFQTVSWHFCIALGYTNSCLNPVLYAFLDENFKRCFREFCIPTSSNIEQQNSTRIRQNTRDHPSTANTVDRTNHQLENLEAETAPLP
Target sequence (P41143 whole entry, looked up): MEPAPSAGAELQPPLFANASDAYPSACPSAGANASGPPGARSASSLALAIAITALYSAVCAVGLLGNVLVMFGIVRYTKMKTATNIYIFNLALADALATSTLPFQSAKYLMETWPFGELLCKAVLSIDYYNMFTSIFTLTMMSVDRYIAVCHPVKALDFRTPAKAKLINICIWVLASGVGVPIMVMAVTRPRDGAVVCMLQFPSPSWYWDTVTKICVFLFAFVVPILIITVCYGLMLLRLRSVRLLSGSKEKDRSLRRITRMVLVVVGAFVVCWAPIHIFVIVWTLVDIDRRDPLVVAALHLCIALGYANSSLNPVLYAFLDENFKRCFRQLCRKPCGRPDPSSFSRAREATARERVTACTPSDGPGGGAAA
OPRM1-OPRD1 inv: mu-delta opioid heterodimer inverse agonism; cell-based MOR-DOR heterodimer luminescence; inhibition, % at 9.3 µM; 0.21% of 340,000 active; AID 504357; in the data active means inhibition above about 22%, passing the limit was not always enough;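 further: 0% = cells with DMSO and 100% = wells without cells with DMSO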
HTR5A inv ctr: HTR5A inverse agonism, opioid heterodimer counter-screen; HTR5A cell line, luminescence; inhibition, % at 9.3 µM; 0.083% of 340,000 active; in the data active means inhibition mostly above about 23%, no sharp cut-off; inactive means mostly below about 18%;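 further: 0% = cells with DMSO and 100% = no-cell wells with DMSO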
MOR-DOR ag-2: counter-screen for HTR5A agonists: OPRM1-OPRD1 heterodimerization agonism; shares compounds with HTR5A ag; U2OS counter-screen cells, complementation luminescence, 3 h; activation, % at 9.3 µM; 13% of 800 active; AID 504913
HTR5A ag conf: HTR5A (human) agonism, confirmation. shares compounds with HTR5A ag. HTR5A agonist cell assay, luminescence. activation, % at 9.3 µM. 17% of 800 active. AID 504915; in the data active means activation above about 17%;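 further: 0% = cells with vehicle only and 100% = full reference agonist response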
The depositor's hits bear a star; x = no result given. Unless noted, no stated cut-off is given here; in the data, active means activation above about 18%; inactive means the rest.

SMILES	HTR5A ag	MOR-DOR ag-1	OPRM1-OPRD1 inv	HTR5A inv ctr	MOR-DOR ag-2	HTR5A ag conf
Cc1ccc(C)c(CN2CCC(CNC(=O)Nc3ccc(F)c(Cl)c3)CC2)c1	0.6	5.6	-26.2	-2.3	x	x
CC(=O)NC(c1ccc(C)cc1)c1cc(Cl)c2cccnc2c1O (configuration not stated)	-1.5	-0.5	2.6	4.3	x	x
O=C(c1ccc(Cn2c(=S)[nH]c3ccccc3c2=O)cc1)N1CCN(c2ccccn2)CC1	15.7*	3.0	-14.8	-43.4	0.2	-3.0
COc1cc2c(cc1OC)[C@H](C)N(C(=O)NCc1ccccc1)CC2	-2.0	-0.2	0.8	7.2	x	x
Cc1csc(=Nc2c(C)n(C)n(-c3ccccc3)c2=O)n1-c1ccccc1	3.6	0.6	-3.1	2.7	x	x
COc1ccc(C(=O)CCC(=O)NCCc2c[nH]c3ccccc23)cc1	44.3*	-4.5	20.1	-156.4	0.2	42.1*
Cc1ccc(C(=O)Nc2ccc(N3CCN(C(=O)c4ccco4)CC3)cc2)c(Cl)c1	5.4	2.0	-14.2	-4.1	x	x
Cc1cccc(NS(=O)(=O)c2c(C(=O)N3CCOCC3)c(C)n(C)c2C)c1C	-0.7	-1.1	6.1	7.2	x	x
COc1ccc(-c2c(-c3ccsc3)oc(=O)c3cc(OC)c(OC)cc23)cc1	22.8*	1.1	-6.4	-61.2	2.9	0.6
CC(Nc1c[nH]c(=O)[nH]c1=O)c1ccccc1 (configuration not stated)	4.5	-1.6	8.8	11.9	x	x
CCn1nc(C)c(/C=N/NC(=O)c2nc3nc(C)cc(C)n3n2)c1C	15.8*	0.2	-1.2	-13.5	2.2	6.1
CCn1c2ccccc2c(=O)c2ccccc21	2.5	-0.7	3.3	12.5	x	x
Cc1ccc(-c2nnc(-c3ccccc3Br)o2)cc1	-0.5	4.0	-19.3	1.8	x	x
O=C(c1ccc(Cn2c(=O)[nH]c3ccccc3c2=O)cc1)N1CCN(c2ccccc2)CC1	15.0*	5.9	-32.2	-3.9	0.9	8.5
COc1cccc(CN(C)C(=O)c2cc(-c3cccs3)nc3ccccc23)c1	3.8	-1.1	6.0	12.2	x	x
CC[C@]1(C(=O)OC)[C@H]2C(=O)N(Cc3ccccc3)C(=O)[C@H]2[C@H]2CN=C(SCc3ccc(C)cc3)N21	-3.9	-1.2	5.6	13.8	x	x
O/N=C/Cc1[nH]c2ccccc2c1-c1ccccc1	1.9	-1.9	8.4	-6.8	x	x
Cc1ccc(N(C(=O)Cc2cccs2)C(C(=O)NC2CCCCC2)c2ccccn2)cc1C (configuration not stated)	15.4*	4.0	-19.1	3.0	30.4*	18.6*
CCCCCCCCCCOC(=O)Cn1c(COc2ccccc2)[n+](C)c2ccccc21	15.2*	9.9	-54.7	-59.8	15.3	9.8
COc1ccc(OC)c(NC(=O)CSc2nc3nc(C)cc(C)n3n2)c1	16.6*	-2.0	8.8	-41.0	0.3	-2.9
O=[N+]([O-])/C(C=Nc1ccccc1O)=C\Nc1ccccc1O	7.4	0.6	-3.1	-20.2	x	x
O=C(CCc1nnc(Cc2cccc(C(F)(F)F)c2)o1)NCCc1ccccc1F	-0.6	-0.9	4.5	2.2	x	x
COc1ccccc1N1CCN(CCCN2C(=O)C3CCCN3C2=O)CC1 (configuration not stated)	2.5	1.2	-5.7	-9.5	x	x
O=C(CSc1ccsc1[N+](=O)[O-])Nc1cc(F)ccc1F	-2.7	-1.6	8.0	6.4	x	x
CCCOn1nnnc1-c1ccccc1	20.5*	0.2	-1.1	-56.5	535.2*	2.6
SMILES	HTR5A ag	MOR-DOR ag-1	OPRM1-OPRD1 inv	HTR5A inv ctr	MOR-DOR ag-2	HTR5A ag conf
CCN(CC(=O)Nc1ccc2c(c1)OCCO2)C(=O)c1ccc(Cl)cc1Cl	7.2	-1.3	7.1	-10.5	x	x
CCOC(=O)c1c(CSC(=N)N)n(-c2ccc(C)cc2)c2cc(Br)c(OC(C)=O)cc12	16.7*	16.1	-93.4	-97.7	14.0	7.6
O=c1[nH]c(C2CCN(S(=O)(=O)Cc3ccccc3)CC2)nc2c1nnn2Cc1cccc(Cl)c1	14.5*	1.6	-13.2	-43.1	1.3	0.8
CN(Cc1ccccc1)S(=O)(=O)c1ccc2c(c1)n(C)c(=O)n2C	16.1*	6.2	-33.5	-56.9	0.3	-1.3
Cc1cc(=O)[nH]c(N/N=C/c2c[nH]c3ccccc23)n1	23.6*	0.0	0.2	16.6	2.8	46.1*
Cc1ccc(-n2c(-c3ccccc3)c[nH]c2=S)cc1	1.0	0.0	0.0	7.7	x	x
CCOC(=O)c1ccc(Nc2nc(-c3cccnc3)nc3ccccc23)cc1	29.2*	7.9	-39.4	-75.4	0.1	1.5
O=C(NCc1ccc2c(c1)OCO2)c1cc(-c2ccccc2Cl)on1	-0.3	0.4	-2.5	-14.9	x	x
COc1ccc(NC(=O)C2CCCN(CCCc3ccccc3)C2)cc1OCC(C)C (configuration not stated)	15.8*	6.5	-32.7	-20.2	7.3	5.8
CCn1c(-c2ccccc2)c[nH]c1=S	-0.4	-0.1	0.3	-4.0	x	x
CCCOc1c(Cl)cc(C(=O)Nc2ccc3c(c2)OCO3)cc1OCC	15.9*	9.5	-55.9	-33.9	1.1	-4.2
CCc1nc2oc3ccccc3c(=O)c2c(=O)n1-c1ccccc1	14.4*	-4.1	20.7	-3.5	-2.1	-3.3
CC1CC(C)C(=NNC(N)=O)C(C(O)CC2CCC(=O)NC2=O)C1 (configuration not stated)	-3.0	-2.1	10.6	11.8	x	x
O=C(Cc1c(F)c(F)c(F)c(F)c1F)Nc1nc(-c2ccccc2)cs1	4.8	7.6	-40.4	-12.8	x	x
CC(C)(c1ccccc1)c1ccc(OCCN2CCOCC2)cc1	14.4*	0.9	-4.2	-53.5	127.5*	1.1
O=C1c2ccccc2N[C@@H]2C=CC[C@@H]2N1O	0.1	-3.3	16.3	-0.2	x	x
Cc1cc(C)nc(N/N=C/c2ccccc2OCc2ccc(Br)cc2)n1	1.5	0.3	-1.5	-20.1	x	x
CCOC(=O)c1c(C)oc2c1c(C(c1ccccc1)N1CCOCC1)c(O)c1ccccc12 (configuration not stated)	2.1	2.1	-10.2	-4.9	x	x
COc1ccc(CSCC(=O)N/N=C/c2ccccc2OCc2ccccc2)cc1	21.9*	0.8	-4.7	-57.5	0.9	1.4
CCOc1ccc(S(=O)(=O)N2CCNC(=O)C2)cc1	20.4*	0.1	-0.3	-56.6	-0.3	1.8
Nc1ccc(-c2n[nH]c(=O)c3ccccc23)cc1N	21.2*	1.9	-9.0	-50.5	2.7	13.5
C=CC[C@]12CC=CC(=O)[C@@]1(O)O[C@H](c1ccc(OC)c(OC)c1)[C@H]2C	0.2	-1.5	8.3	-11.8	x	x
COC(=O)/C(C#N)=C/c1c(N2CCN(Cc3ccc4c(c3)OCO4)CC2)nc2c(C)cccn2c1=O	-2.5	-1.7	8.9	29.5	x	x
COc1ccc(-n2cc(-c3ccccc3)c3c(=O)[nH]cnc32)cc1	6.4	-0.2	1.0	-16.1	x	x
Nc1cc(C(=O)OCC(=O)NCCNC(=O)COC(=O)c2ccc(Cl)c(N)c2)ccc1Cl	0.0	-1.3	8.6	0.0	x	x
c1ccc(Cc2nnc(-c3ccccc3)o2)cc1	16.2*	16.1	-86.6	-46.8	5.2	0.7
